According to PubChem BioAssay AID588342 (National Center for Advancing Translational Sciences (NCATS), 2011):
Screen size: about 360,000 compounds; about 25,000 (6.9%) were called active. Another 9% or so got no clear call; they are omitted. Only a selection was taken, and actives are over-represented in it overall. Unmarked numbers belong to inactive results. Calls follow the shape of the dose curve; as a rule, active = well fitted inhibition curve with a large enough effect; inconclusive = small, poorly fitted or top-dose-only effect; inactive = flat fitted curve, though single readings scatter.

What follows are compounds tested against Luciferin 4-monooxygenase (Photinus pyralis) (UniProt P08659) (assay: qHTS profiling assay for firefly luciferase inhibitor/activator using purifed enzyme and Km concentrations of substrates (counterscreen for miR-21 project)). Details: purified FLuc, luminescence inhibition; series mostly up to 57.5 µM; activity change, negative = inhibition: at the top concentration.
Luciferin 4-monooxygenase (Photinus pyralis), sequence (P08659 whole entry, looked up): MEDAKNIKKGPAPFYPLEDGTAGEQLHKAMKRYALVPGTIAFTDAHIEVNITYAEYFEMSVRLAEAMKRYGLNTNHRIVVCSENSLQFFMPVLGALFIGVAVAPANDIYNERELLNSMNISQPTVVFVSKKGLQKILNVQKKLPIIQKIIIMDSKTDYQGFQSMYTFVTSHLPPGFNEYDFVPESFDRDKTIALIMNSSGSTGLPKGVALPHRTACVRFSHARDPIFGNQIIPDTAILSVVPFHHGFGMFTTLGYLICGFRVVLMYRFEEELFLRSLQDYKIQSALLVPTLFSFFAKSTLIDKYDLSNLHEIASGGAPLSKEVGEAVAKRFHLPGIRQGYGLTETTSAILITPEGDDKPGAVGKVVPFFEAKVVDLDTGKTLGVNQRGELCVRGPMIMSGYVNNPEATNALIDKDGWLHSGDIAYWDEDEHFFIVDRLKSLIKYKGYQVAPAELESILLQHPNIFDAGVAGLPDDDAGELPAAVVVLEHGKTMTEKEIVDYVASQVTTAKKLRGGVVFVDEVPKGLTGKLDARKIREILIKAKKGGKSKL
Outline: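 Purified P. pyralis luciferase, 10 nM final, with Km-level 10 uM D-luciferin and 10 uM ATP in 50 mM Tris acetate pH 7.5, 10 mM Mg acetate, 0.01% Tween-20, 0.05% BSA; 6-point qHTS titration about 60 µM downward; luminescence read.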
Also: nearly all actives have a fitted effect of over 55% in size.
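For activity change, negative = inhibition in this document: plate controls were vehicle for no effect and reference inhibitor for full effect.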
Potency is read from the fitted curve at half-maximal effect.

SMILES | activity change, negative = inhibition | Potency
Cc1ccc(C)c(NC(=O)CCC(=O)NNC(=O)c2cccs2)c1 | -2.71% | 
Cc1cc(C)cc(OCC(=O)NNC(=O)c2cc3ccccc3oc2=O)c1 | -3.62% | 
CCOC(=O)c1sc(NC(=O)c2sc(C)nc2C)nc1C |  | 6.01 µM (active)
Cc1cc2nc3c(=O)n(Cc4ccccc4)c(=O)[nH]c3nc2cc1N | -0.764% | 
COc1cc(CC(=O)Nc2nc(-c3ccc(F)c(F)c3)cs2)cc(OC)c1OC | 5.45% | 
CCOC(=O)c1c(CNCc2ccccc2F)c2sc(C)cc2n1C | -1.74% | 
ClC1(Cl)CC1CSc1ncn[nH]1 (stereo unspecified) | -2.98% | 
Cc1ccc2c(c1)c1ncnc(N3CCc4ccccc4C3)c1n2C |  | 13.5 µM (active)
COc1ccccc1-c1oc2ccccc2c1C#CCCCCO | -2.19% | 
Cc1ccc(-c2noc(CSc3nnc(-c4ccncc4)n3-c3ccc(F)cc3)n2)cc1 | -3.39% | 
O=C(CSc1nnc2ccccn12)c1ccccc1 |  | 23.9 µM (active)
O=C(N/N=C/c1cc2c(cc1Br)OCO2)C1COc2ccccc2O1 (stereo unspecified) |  | 13.5 µM (active)
N#Cc1ccccc1NC(=O)c1cccc(COc2ccc(Cl)cc2Cl)c1 |  | 13.5 µM (active)
Cc1ccc(C(=O)Nc2c(C#N)c(C)c(C)n2Cc2ccccc2)cc1 | -1.22% | 
CCCCCn1c(CCCNC(=O)c2ccccc2OC)nc2ccccc21 | 4.7% | 
CC(=O)Nc1ccc(NC(=S)NC(=O)/C=C/c2ccccc2)cc1 | -0.139% | 
COc1ccccc1CNC(=O)COC(=O)CNS(=O)(=O)c1ccc(NC(C)=O)cc1 | -0.864% | 
Cc1ccc(C)c2c1cc(C)c1nnc(SCC(=O)Nc3cccc(C(=O)O)c3)n12 | 1.26% | 
CCCn1c(C)cc(/C=C(\C#N)C(=O)OCC(=O)Nc2cc(OC)c(OC)c(OC)c2)c1C |  | 13.5 µM (active)
O=S(=O)(NCc1ccccc1Br)c1ccccc1Br | -13.2% | 
COc1ccccc1CNc1nc2ccc(Cl)cc2n2cnnc12 | 1.56% | 
Cc1nc2ccccn2c1C(=O)NN=C1CCN(C)CC1 | -1.15% | 
COc1ccc(NC(=O)N2CCCC(C(=O)Nc3ccccc3OC)C2)cc1 (stereo unspecified) | 0.703% | 
Cc1sc2nc(CC(N)=O)[nH]c(=O)c2c1-c1ccccc1 | 2.11% | 
Cc1cccc(C(=O)NCCc2nc3ccccc3n2Cc2ccccc2Cl)c1 | -4.32% | 
CC(=N\NC(=O)c1cc(Br)ccc1O)/C(=N/O)C(=O)Nc1ccccc1 |  | 15.1 µM (active)

SMILES | activity change, negative = inhibition | Potency
CCOc1ccc(CNC(=O)c2cc(-c3ccc(Cl)s3)nc3ccccc23)cc1 | -1.03% | 
Fc1ccccc1/C=C1\CCCC2=C1Nc1ncnn1C2c1ccccc1F (stereo unspecified) | 2.39% | 
O=C(NCCOc1ccccc1Cl)C(=O)Nc1ccccc1 | -13.2% | 
Cc1nccn1CC(=O)N/N=C/c1ccc(O)c(O)c1 | 0.875% | 
CCCn1nc(C(=O)N2CCCc3ccccc32)c2ccccc2c1=O | -8.62% | 
COc1ccccc1CN1CCC(CNC(=O)c2cnn(-c3ccccc3Cl)c2C2CCN(C(=O)OC(C)(C)C)CC2)CC1 | -1.99% | 
C/C(=N\NS(=O)(=O)c1ccc(Br)cc1)c1cccs1 | -1.87% | 
O=C(/C=C/c1ccc2c(c1)OCO2)NCc1cn2cc(Cl)ccc2n1 | -17.4% | 
O=c1c2c(nc3n1CCCCC3)sc1c(O)cccc12 |  | 4.26 µM (active)
CCCCOc1ccc(-c2ncc(C(=O)OCC)c(N)n2)cc1 |  | 2.69 µM (active)
CCOC(=O)c1c(NC(=O)c2cc(-c3ccc(Cl)cc3)on2)sc2c1CCCC2 | -12.9% | 
COc1cc(CO)ccc1OCC(=O)Nc1cccc2ccccc12 |  | 10.7 µM (active)
COc1ccc(NC(C(=O)Nc2cccc(C(C)=O)c2)c2ccccc2)cc1 (stereo unspecified) | -17.4% | 
CN(C)S(=O)(=O)c1cccc(NC(=O)COC(=O)C2(c3ccccc3F)CCCC2)c1 | 3.61% | 
COc1ccc(C(=O)NNC(=O)c2cnccn2)cc1[N+](=O)[O-] | 6.8% | 
Cc1ccccc1CSc1nnc(-c2cccnc2)n1N | -0.836% | 
O=C(COC(=O)/C=C/c1cccs1)NC1CCCCC1 | 0.481% | 
O=C(Nc1ccccc1C(=O)O)c1ccc(N2C(=O)C3CC=CCC3C2=O)cc1 (stereo unspecified) |  | 4.78 µM (active)
COc1cc(-c2cc3n(C)c(C)c(CCC(=O)Nc4ccc(F)cc4)c(=O)n3n2)cc(OC)c1OC | 3.74% | 
Cc1ccc2oc3c(c(=O)c2c1)C(c1ccc(O)cc1)N(Cc1ccc2c(c1)OCO2)C3=O (stereo unspecified) | 0.475% | 
OC(CNCCc1ccc(Cl)cc1Cl)COc1ccccc1 (stereo unspecified) | 5.25% | 
COc1ccc(C(=O)Nc2cccc(S(C)(=O)=O)c2)cc1 |  | 16.9 µM (active)
Cc1c(CNC(C)c2ccccc2)c(C(=O)O)c(C)n1Cc1c(F)cccc1Cl (stereo unspecified) | -7.24% | 
O=C(CN1C(=O)COc2ccc(S(=O)(=O)N3CCCCCC3)cc21)N1CCN(c2cccc(C(F)(F)F)c2)CC1 | -9.19% | 
Cc1ccc(-c2csc(-c3c[nH]c4ccccc34)n2)cc1 |  | 12 µM (active)
COc1ccccc1NC(=O)C1=C(C)Nc2ncnn2C1c1sccc1C (stereo unspecified) | 2.3% | 

SMILES | activity change, negative = inhibition | Potency
COc1ccc(CNC(=O)C2CCN(C(=O)c3ccccc3)CC2)cc1 | 3.37% | 
COc1cc(Cl)c(C)cc1Nc1nnc(-n2nc(C)cc2C)c2ccccc12 | 0.688% | 
Cc1c(C(=O)Nc2cccc(Cl)c2)oc2ccc(S(=O)(=O)N3CCOCC3)cc12 | 2.19% | 
C=CCN(CC=C)S(=O)(=O)c1ccc(C(=O)Nc2sc3c(c2C(N)=O)CCCCC3)cc1 | -4.48% | 
Cn1c(=O)n(C)c2cc(C(=O)Nc3ccc(Br)cc3)ccc21 |  | 15.1 µM (active)
COc1cccc(N2CC(NC(=O)/C=C\c3ccccc3)CC2=O)c1 (stereo unspecified) | 1.08% | 
C/C(=N\O)C1(C)N(O)C(C)(C)C(c2ccc(Br)cc2)=[N+]1[O-] (stereo unspecified) | -3.47% | 
CCOC(=O)Cc1csc(SCC(=O)Nc2ccc(C)cc2F)n1 | 2.01% | 
Cc1csc(SCC(=O)N(c2ccccc2)C(C)C)n1 | 0.743% | 
Cc1cc(C(=O)N/N=C/c2ccccn2)c2ccccc2n1 | -0.51% | 
CC(C)(C)c1nnc(N/N=C/c2ccc(O)cc2)n(N)c1=O |  | 13.5 µM (active)
COc1ccc2c(CNCCc3ccccc3C)c(C(=O)O)n(Cc3ccccc3C)c2c1 | -6.19% | 
CCOc1ccc(S(=O)(=O)c2cn(Cc3ccc(OC)cc3)c3ccc(F)cc3c2=O)cc1 | -3.31% | 
O=C(Nc1ccc(Br)cc1)c1cc2nc(-c3ccccc3)cc(-c3ccccc3)n2n1 |  | inactive
COc1cc(SC)ccc1C(=O)Nc1nc(C)cs1 |  | 0.0757 µM (active)
CC(C)(C)NS(=O)(=O)c1ccc(NC(=O)NC2CCCCC2)cc1 | -10.9% | 
Fc1cccc(Cc2noc(CN3CCN(c4cnccn4)CC3)n2)c1 | 2.61% | 
Cc1[nH]c2ccccc2c1C(c1ccccc1)c1cccs1 (stereo unspecified) | -7.8% | 
CN(Cc1ccccc1)C(=O)c1cc2c(=O)n(C)c3ccccc3c2s1 | -13.9% | 
CCn1cc(C(=O)NCc2ccc(C)cc2)c(=O)c2cc(S(=O)(=O)N3CCc4ccccc4C3)ccc21 | -5.12% | 
O=C(Cc1cccs1)N/N=C/c1ccc(OCc2ccccc2)cc1 | 2.08% | 
CN(Cc1nc(-c2cnccn2)no1)Cc1n[nH]c2c1CCCCC2 | 2.36% | 
Cc1ccc(NC(=O)c2oc3ccccc3c2C)c([N+](=O)[O-])c1 | -14% | 
CC(=O)Nc1ccc(S(=O)(=O)Nc2cccc(NC(=O)C(C)(C)C)c2)cc1 | 0.526% | 
Cc1ccc2c(c1)-c1c(cnn1CC(=O)Nc1ccccc1C#N)CO2 | -1.26% | 
COc1cccc(C(=O)NCC(=O)OCc2cc(=O)n3ccsc3n2)c1 | -3.98% | 

SMILES | activity change, negative = inhibition | Potency
CCc1c(C)nc2cc(C)[nH]n2c1=O | 4.4% | 
CC(C)(C)c1cc(C(=O)N/N=C/c2ccc([N+](=O)[O-])s2)n[nH]1 | -3.18% | 
O=C(CN1C(=O)C2C3C=CC(C3)C2C1=O)Nc1nc(-c2ccccn2)cs1 (stereo unspecified) | -3.95% | 
O=C(O)c1cccc(NC(=O)c2cc(-c3cccc(Cl)c3)nc3ccccc23)c1 |  | 16.9 µM (active)
O=C(NCc1cccs1)c1ccc2c(c1)ncn2C1CCCC1 |  | 19 µM (active)
Cc1cc(Cl)c2oc(C(=O)N3CCC(O)(c4ccccc4)CC3)c(C)c2c1 | 1.22% | 
Cc1ccc(OCC(=O)NCCCNC(=O)c2cccnc2)cc1C | -0.246% | 
COc1cc(C=O)ccc1Oc1nnnn1-c1ccccc1 | 5.93% | 
COc1cc(OC)cc(C(=O)Nc2c(C(=O)Nc3ccc(F)cc3)oc3ccccc23)c1 |  | 2.69 µM (active)
CCCOC(=O)c1c(NC(=O)c2cc3nc(-c4ccc(OC)cc4)cc(C(F)(F)F)n3n2)sc2c1CCCC2 | -5.72% | 
Cc1cc(OC(C)C(=O)Nc2ccc(S(=O)(=O)Nc3onc(C)c3C)cc2)cc(C)c1Cl (stereo unspecified) | -0.156% | 
O=C(NCC(=O)N1CCN(c2ccccc2O)CC1)c1ccc2ccccc2c1 | -17.3% | 
Cc1ccc(C(=O)NCCSc2c(C)[nH]c3ccccc23)cc1C | 3.87% | 
O=C(CNC(=O)OCc1ccccc1)NC1CCCCNC1=O (stereo unspecified) | -1.31% | 
CC(=O)Nc1ccc(Oc2ccc3c(c2)C(=O)NC3=O)cc1 | -3.16% | 
Cc1ccc2nc(COc3cccc(NC(=O)c4cccc(Cl)c4)c3)cc(=O)n2c1 | -1.22% | 
COc1ccc(-c2nn(-c3ccccc3)cc2/C=C\C(=O)N2CCOCC2)cc1[N+](=O)[O-] | 0.818% | 
Cc1ccc2cccc(NC(=O)c3ccc(OC(C)C)cc3)c2n1 | -6.74% | 
CCCC(=O)Nc1ccc(C(=O)N/N=C/c2ccc[nH]2)cc1 | -18% | 
CCn1c(=O)c2cc(C(=O)NCCc3ccc(Cl)cc3)sc2c2ccccc21 | -6.83% | 
Clc1ccc(CSc2nnc(/C=C/c3ccccc3)o2)c(Cl)c1 | 7.83% | 
CC(=O)Nc1ccc(S(=O)(=O)N2CCN(S(=O)(=O)c3cccs3)CC2)cc1 | -1.89% | 
Cc1ccc(C(=O)N/N=C/c2sc(=O)n(Cc3cccc(C(=O)O)c3)c2Cl)cc1 |  | 16.9 µM (active)
